Key:
Experiment in all cases: DAPPL (digital affinity profiling via proximity ligation, sequencing); 10 mM Tris-HCl pH 7.5, 50 mM NaCl, 1 mM DTT, 4% glycerol, room temperature, 30 min; GST-TFs on glutathione beads, 16-mer random dsDNA library, 0.1% formaldehyde crosslink after washing; high values mean tight binding
FLI1 = target: T1, FLI1 (Homo sapiens, UniProt Q01543 1-452); details: protein: recombinant; tags: N-terminal GST; dsDNA, one strand shown
T1 sequence: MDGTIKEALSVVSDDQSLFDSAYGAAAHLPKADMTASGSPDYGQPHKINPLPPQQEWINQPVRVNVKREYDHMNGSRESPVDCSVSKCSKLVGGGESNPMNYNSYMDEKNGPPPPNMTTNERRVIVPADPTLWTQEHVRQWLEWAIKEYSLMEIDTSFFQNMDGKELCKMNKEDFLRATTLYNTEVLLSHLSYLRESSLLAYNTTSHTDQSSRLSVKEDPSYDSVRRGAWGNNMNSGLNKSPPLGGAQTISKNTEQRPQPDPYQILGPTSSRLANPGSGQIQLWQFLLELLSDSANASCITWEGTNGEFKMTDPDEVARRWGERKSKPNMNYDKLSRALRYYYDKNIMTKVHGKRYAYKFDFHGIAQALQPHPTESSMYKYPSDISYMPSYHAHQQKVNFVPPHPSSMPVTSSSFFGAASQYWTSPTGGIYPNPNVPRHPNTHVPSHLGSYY
How it was run: (§1)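 GST fusions of human transcription factors were expressed in yeast and captured with glutathione beads. Once given DNA barcodes and pooled alongside a tag-only sample, they were incubated for 30 min at room temperature with 200 nmole of a random double-stranded 16-mer DNA library in Tris/NaCl/DTT/glycerol buffer, then washed, crosslinked (0.1% formaldehyde), proximity-ligated, PCR-amplified and sequenced on an Illumina NextSeq500. The binding signal of each hexamer is its read frequency for a factor divided by its frequency for the tag-only sample.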

ELK1 = target: T2, ELK1 (Homo sapiens, UniProt P19419 1-428); details: protein: recombinant; tags: N-terminal GST; dsDNA, one strand shown
T2 sequence: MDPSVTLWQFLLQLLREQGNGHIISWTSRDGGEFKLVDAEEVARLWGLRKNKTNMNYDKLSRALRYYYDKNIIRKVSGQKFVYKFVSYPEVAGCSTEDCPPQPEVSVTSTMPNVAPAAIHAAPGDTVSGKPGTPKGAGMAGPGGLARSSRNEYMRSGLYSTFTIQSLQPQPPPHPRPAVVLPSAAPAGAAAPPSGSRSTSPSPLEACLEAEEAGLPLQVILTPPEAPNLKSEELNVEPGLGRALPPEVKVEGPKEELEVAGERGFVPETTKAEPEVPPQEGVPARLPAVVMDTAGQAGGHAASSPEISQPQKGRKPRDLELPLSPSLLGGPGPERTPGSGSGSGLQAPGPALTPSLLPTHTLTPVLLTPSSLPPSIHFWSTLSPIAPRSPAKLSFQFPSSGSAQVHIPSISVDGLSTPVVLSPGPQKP
How it was run: as §1

GABPA = target: T3, GABPA (Homo sapiens, UniProt Q06546 1-454); details: protein: recombinant; tags: N-terminal GST; dsDNA, one strand shown
T3 sequence: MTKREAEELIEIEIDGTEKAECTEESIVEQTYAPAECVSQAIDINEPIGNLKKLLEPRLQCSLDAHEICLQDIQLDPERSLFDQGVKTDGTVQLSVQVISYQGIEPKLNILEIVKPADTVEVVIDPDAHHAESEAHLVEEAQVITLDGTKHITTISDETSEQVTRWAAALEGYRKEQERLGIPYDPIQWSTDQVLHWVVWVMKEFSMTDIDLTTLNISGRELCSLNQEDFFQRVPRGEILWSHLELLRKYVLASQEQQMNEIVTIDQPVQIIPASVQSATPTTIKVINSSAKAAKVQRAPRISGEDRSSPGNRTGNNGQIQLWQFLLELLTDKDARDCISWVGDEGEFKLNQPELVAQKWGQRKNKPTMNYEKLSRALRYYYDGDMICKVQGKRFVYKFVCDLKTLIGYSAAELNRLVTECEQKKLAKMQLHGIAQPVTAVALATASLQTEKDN
How it was run: as §1

ERG = target: T4, ERG (Homo sapiens, UniProt P11308 1-479); details: protein: recombinant; tags: N-terminal GST; dsDNA, one strand shown
T4 sequence: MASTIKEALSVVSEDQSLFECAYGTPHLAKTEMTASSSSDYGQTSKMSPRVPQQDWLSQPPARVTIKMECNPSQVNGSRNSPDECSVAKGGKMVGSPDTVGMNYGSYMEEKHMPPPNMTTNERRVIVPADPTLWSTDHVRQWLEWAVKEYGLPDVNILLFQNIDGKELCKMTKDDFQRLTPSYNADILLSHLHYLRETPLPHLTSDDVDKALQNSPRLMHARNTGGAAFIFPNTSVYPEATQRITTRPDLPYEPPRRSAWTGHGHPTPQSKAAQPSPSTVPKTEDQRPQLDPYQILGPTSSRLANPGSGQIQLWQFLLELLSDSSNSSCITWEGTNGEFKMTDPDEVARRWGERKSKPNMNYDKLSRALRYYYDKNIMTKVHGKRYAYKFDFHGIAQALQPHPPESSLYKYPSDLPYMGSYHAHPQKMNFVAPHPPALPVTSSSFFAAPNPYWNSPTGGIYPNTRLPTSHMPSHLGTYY
How it was run: as §1

ELF1 = ELF1 (Homo sapiens, UniProt P32519 1-619); details: protein: recombinant; tags: N-terminal GST; dsDNA, one strand shown
How it was run: as §1

EHF = target: T5, EHF (Homo sapiens, UniProt Q9NZC4 1-300); details: protein: recombinant; tags: N-terminal GST; dsDNA, one strand shown
T5 sequence: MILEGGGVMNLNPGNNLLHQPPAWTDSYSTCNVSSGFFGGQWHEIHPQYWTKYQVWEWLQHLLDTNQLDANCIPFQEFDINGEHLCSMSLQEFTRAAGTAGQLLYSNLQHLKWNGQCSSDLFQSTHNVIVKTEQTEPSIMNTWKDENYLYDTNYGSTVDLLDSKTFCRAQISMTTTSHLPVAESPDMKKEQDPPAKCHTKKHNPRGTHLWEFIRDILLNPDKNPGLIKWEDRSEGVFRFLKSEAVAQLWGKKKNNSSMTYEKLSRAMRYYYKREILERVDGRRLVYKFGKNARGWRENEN
How it was run: as §1

SPI1 = SPI1 (Homo sapiens, UniProt P17947 1-270); details: protein: recombinant; tags: N-terminal GST; dsDNA, one strand shown
How it was run: as §1

SPIB = SPIB (Homo sapiens, UniProt Q01892 1-262); details: protein: recombinant; tags: N-terminal GST; dsDNA, one strand shown
How it was run: as §1

ELK3 = target: T6, ELK3 (Homo sapiens, UniProt P41970 1-407); details: protein: recombinant; tags: N-terminal GST; dsDNA, one strand shown
T6 sequence: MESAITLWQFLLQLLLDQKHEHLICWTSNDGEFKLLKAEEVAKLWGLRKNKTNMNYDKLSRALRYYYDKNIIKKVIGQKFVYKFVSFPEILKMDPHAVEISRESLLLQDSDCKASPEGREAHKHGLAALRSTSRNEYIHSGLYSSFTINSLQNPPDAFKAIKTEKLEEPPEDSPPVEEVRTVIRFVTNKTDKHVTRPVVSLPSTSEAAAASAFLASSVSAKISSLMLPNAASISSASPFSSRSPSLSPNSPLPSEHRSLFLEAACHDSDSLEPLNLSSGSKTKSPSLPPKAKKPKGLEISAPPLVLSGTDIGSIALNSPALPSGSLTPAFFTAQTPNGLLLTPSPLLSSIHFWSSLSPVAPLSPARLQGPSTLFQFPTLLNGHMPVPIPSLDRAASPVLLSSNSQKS
How it was run: as §1

FEV = target: T7, FEV (Homo sapiens, UniProt Q99581 1-238); details: protein: recombinant; tags: N-terminal GST; dsDNA, one strand shown
T7 sequence: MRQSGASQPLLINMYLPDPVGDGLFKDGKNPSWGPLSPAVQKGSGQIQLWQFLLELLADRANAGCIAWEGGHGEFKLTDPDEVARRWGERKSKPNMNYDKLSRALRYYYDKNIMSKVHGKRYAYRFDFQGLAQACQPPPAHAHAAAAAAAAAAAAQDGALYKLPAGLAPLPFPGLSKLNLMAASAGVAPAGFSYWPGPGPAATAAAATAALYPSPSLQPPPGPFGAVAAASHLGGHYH
How it was run: as §1

ETV5 = ETV5 (Homo sapiens, UniProt P41161 1-510); details: protein: recombinant; tags: N-terminal GST; dsDNA, one strand shown
How it was run: as §1

HSF1 = HSF1 (Homo sapiens, UniProt Q00613 1-529); details: protein: recombinant; tags: N-terminal GST; chain copies: 3; dsDNA, one strand shown
How it was run: as §1

SPIC = target: T8, SPIC (Homo sapiens, UniProt Q8N5J4 1-248); details: protein: recombinant; tags: N-terminal GST; dsDNA, one strand shown
T8 sequence: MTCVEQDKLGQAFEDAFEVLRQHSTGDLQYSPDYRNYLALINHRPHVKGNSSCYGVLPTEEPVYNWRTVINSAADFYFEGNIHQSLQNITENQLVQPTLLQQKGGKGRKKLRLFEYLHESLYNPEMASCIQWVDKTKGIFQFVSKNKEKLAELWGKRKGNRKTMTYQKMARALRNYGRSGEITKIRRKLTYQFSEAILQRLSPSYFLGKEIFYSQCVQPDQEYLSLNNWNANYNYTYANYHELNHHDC
How it was run: as §1

ELF4 = ELF4 (Homo sapiens, UniProt Q99607 1-663); details: protein: recombinant; tags: N-terminal GST; dsDNA, one strand shown
How it was run: as §1

ELK4 = target: T9, ELK4 (Homo sapiens, UniProt P28324-2 1-405); details: protein: recombinant; tags: N-terminal GST; dsDNA, one strand shown
T9 sequence: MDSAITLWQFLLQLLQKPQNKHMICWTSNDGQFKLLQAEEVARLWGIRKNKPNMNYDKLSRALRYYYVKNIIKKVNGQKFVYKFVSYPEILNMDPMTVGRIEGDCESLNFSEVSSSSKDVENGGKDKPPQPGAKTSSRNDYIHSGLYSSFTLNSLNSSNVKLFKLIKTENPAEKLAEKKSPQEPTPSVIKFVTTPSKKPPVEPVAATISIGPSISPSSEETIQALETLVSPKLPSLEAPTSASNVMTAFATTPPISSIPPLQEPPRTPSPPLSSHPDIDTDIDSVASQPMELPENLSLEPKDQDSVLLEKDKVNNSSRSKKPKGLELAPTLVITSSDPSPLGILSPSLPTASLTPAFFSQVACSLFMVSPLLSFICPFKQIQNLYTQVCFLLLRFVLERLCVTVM
How it was run: as §1

ETV2 = target: T10, ETV2 (Homo sapiens, UniProt O00321 1-342); details: protein: recombinant; tags: N-terminal GST; dsDNA, one strand shown
T10 sequence: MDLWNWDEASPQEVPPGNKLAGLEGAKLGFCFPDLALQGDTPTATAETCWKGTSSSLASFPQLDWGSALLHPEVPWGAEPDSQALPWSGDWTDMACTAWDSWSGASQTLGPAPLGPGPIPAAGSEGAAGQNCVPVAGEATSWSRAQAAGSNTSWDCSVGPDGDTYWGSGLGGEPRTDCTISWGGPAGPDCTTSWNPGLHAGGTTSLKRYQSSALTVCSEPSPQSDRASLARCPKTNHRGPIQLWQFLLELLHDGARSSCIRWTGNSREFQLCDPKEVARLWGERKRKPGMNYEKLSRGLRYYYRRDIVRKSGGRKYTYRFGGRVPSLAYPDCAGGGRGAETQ
How it was run: as §1

ELF3 = target: T11, ELF3 (Homo sapiens, UniProt P78545 1-371); details: protein: recombinant; tags: N-terminal GST; dsDNA, one strand shown
T11 sequence: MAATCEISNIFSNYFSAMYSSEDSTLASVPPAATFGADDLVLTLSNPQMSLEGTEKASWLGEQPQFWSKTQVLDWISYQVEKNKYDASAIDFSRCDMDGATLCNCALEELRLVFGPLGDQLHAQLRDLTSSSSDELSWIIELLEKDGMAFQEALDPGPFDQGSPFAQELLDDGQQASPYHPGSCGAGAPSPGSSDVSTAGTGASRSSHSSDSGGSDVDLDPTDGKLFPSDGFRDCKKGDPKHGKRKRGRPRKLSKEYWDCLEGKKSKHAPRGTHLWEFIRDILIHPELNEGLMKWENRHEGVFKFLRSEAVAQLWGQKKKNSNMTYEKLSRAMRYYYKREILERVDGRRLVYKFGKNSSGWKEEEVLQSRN
How it was run: as §1

CRX = CRX (Homo sapiens, UniProt O43186 1-299); details: protein: recombinant; tags: N-terminal GST; dsDNA, one strand shown
How it was run: as §1

ETV1 = ETV1 (Homo sapiens, UniProt P50549 1-477); details: protein: recombinant; tags: N-terminal GST; dsDNA, one strand shown
How it was run: as §1

ELF1, sequence (P32519 whole entry): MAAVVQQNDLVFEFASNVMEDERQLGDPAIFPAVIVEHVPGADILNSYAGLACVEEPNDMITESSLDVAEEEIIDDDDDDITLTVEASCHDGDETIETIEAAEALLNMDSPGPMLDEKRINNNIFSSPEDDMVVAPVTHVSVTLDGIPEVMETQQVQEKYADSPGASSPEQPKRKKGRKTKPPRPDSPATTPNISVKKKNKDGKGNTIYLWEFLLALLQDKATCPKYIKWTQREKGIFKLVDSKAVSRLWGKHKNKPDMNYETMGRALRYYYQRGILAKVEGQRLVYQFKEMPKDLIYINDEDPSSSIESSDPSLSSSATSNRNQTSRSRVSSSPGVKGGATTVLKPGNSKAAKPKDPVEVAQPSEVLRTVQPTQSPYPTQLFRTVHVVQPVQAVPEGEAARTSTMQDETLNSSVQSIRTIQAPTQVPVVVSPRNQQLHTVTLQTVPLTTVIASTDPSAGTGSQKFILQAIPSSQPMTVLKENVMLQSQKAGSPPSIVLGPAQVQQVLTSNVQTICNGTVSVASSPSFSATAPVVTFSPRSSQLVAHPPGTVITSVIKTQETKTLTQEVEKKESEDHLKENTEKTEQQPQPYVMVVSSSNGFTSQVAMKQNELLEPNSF
SPIB, sequence (Q01892 whole entry): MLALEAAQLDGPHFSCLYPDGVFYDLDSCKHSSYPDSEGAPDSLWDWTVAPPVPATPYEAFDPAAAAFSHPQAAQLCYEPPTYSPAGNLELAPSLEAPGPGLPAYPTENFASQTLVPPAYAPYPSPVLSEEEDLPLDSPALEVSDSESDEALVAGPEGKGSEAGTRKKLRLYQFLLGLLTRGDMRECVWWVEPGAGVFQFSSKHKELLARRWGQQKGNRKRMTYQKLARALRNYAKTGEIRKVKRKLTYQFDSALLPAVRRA
ELF4, sequence (Q99607 whole entry): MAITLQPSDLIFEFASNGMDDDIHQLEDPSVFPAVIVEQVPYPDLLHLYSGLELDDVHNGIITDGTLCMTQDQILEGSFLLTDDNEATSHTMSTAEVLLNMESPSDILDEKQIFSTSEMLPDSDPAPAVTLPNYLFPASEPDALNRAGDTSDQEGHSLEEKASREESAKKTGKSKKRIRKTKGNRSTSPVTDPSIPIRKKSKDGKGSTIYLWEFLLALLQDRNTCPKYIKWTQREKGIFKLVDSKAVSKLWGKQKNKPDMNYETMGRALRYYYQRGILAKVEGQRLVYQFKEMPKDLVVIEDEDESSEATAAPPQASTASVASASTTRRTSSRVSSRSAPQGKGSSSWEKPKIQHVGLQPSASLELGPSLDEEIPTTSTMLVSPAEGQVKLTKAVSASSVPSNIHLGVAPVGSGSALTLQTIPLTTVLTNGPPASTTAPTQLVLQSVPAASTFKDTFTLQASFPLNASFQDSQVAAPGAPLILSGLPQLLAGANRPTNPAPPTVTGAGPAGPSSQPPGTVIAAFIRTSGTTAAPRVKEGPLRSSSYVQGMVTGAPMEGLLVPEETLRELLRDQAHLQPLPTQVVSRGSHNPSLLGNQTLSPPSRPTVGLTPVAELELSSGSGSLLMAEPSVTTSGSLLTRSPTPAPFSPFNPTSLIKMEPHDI
ETV1, sequence (P50549 whole entry): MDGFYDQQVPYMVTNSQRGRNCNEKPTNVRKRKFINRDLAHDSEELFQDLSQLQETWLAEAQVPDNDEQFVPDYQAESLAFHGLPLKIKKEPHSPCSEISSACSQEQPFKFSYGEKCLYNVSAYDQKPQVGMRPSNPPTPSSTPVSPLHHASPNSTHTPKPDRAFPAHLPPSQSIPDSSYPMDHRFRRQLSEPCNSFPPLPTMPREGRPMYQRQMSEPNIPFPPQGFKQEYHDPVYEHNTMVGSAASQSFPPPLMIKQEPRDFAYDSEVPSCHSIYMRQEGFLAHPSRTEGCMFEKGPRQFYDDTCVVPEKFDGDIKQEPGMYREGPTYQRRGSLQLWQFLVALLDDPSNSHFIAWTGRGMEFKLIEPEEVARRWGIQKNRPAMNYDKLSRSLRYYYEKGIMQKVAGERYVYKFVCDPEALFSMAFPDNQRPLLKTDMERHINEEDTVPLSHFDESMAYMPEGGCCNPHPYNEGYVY
HSF1, sequence (Q00613 whole entry): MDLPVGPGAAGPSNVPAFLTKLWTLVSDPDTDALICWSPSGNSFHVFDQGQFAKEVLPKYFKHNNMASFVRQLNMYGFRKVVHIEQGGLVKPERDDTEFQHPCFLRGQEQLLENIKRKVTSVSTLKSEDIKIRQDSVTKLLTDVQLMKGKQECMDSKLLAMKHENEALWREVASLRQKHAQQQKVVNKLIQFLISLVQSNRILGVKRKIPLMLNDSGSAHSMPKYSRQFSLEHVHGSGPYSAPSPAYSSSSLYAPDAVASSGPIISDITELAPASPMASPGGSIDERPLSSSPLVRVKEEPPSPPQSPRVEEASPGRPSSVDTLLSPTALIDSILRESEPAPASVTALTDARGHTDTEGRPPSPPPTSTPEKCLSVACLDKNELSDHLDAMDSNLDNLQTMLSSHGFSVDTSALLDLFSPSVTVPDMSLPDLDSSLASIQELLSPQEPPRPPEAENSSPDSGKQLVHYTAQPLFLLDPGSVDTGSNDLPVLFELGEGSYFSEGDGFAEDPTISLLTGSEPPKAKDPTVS
ETV5, sequence (P41161 whole entry): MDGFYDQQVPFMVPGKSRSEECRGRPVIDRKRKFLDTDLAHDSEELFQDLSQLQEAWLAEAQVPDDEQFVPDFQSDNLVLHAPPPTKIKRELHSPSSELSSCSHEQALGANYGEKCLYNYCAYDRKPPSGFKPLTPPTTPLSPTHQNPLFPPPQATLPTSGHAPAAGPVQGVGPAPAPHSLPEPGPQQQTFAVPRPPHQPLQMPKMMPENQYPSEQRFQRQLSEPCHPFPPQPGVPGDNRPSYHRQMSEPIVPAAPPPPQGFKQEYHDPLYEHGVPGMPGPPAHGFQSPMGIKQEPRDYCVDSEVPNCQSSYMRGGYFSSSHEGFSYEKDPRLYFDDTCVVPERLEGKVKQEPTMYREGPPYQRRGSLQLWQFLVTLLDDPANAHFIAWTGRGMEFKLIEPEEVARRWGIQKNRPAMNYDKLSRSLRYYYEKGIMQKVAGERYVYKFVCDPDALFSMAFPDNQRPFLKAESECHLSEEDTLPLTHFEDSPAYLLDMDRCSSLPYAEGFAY
CRX, sequence (O43186 whole entry): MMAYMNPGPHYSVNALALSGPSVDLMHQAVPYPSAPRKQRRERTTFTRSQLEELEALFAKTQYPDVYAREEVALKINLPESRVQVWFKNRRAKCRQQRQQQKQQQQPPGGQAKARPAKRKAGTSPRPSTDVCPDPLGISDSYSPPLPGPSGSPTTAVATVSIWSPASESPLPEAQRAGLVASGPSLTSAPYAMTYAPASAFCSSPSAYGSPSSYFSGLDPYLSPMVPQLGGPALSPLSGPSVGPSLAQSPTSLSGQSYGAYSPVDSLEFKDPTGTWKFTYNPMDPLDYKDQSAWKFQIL

AGCCCC
binding signal (FLI1): 1.09 fold enrichment (6-mer frequency, TF over GST control)
binding signal (ELK1): 1.01 fold enrichment (6-mer frequency, TF over GST control)
binding signal (GABPA): 1.11 fold enrichment (6-mer frequency, TF over GST control)
binding signal (ERG): 1.06 fold enrichment (6-mer frequency, TF over GST control)
binding signal (ELF1): 1.05 fold enrichment (6-mer frequency, TF over GST control)
binding signal (EHF): 1.05 fold enrichment (6-mer frequency, TF over GST control)
binding signal (SPI1): 1.02 fold enrichment (6-mer frequency, TF over GST control)
binding signal (SPIB): 1.08 fold enrichment (6-mer frequency, TF over GST control)
binding signal (ELK3): 1.07 fold enrichment (6-mer frequency, TF over GST control)
binding signal (FEV): 1.12 fold enrichment (6-mer frequency, TF over GST control)
binding signal (ETV5): 1.14 fold enrichment (6-mer frequency, TF over GST control)
binding signal (HSF1): 1.02 fold enrichment (6-mer frequency, TF over GST control)
binding signal (SPIC): 1.09 fold enrichment (6-mer frequency, TF over GST control)
binding signal (ELF4): 1.07 fold enrichment (6-mer frequency, TF over GST control)
binding signal (ELK4): 1.17 fold enrichment (6-mer frequency, TF over GST control)
binding signal (ETV2): 1.23 fold enrichment (6-mer frequency, TF over GST control)
binding signal (ELF3): 1.15 fold enrichment (6-mer frequency, TF over GST control)
binding signal (CRX): 1.17 fold enrichment (6-mer frequency, TF over GST control)
binding signal (ETV1): 1.02 fold enrichment (6-mer frequency, TF over GST control)

Reference: article PMC7862700, “An all-to-all approach to the identification of sequence-specific readers for epigenetic DNA modifications on cytosine”
